From PubChem BioAssay (NCI)
The panel holds about 83,000 compounds, 20% with a hit somewhere; the sample as a whole holds those more often.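 96-well plates, one dose, 48 hours. Percent growth reported; active if below 10.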 Calls of active or inactive are those of the source.

How the values were obtained:
Experiment in all cases: NCI-60 one-dose screen, 48 h (100 = growth as untreated, 0 = no growth, -100 = all killed)
Conditions in all cases: 10 µM unless noted
SR leukemia = tested on: SR leukemia
RPMI-8226 leukemia = tested on: RPMI-8226 leukemia
OVCAR-8 ovarian = tested on: OVCAR-8 ovarian
OVCAR-5 ovarian = tested on: OVCAR-5 ovarian
OVCAR-4 ovarian = tested on: OVCAR-4 ovarian
SK-OV-3 ovarian = tested on: SK-OV-3 ovarian
IGROV1 ovarian = tested on: IGROV1 ovarian
OVCAR-3 ovarian = tested on: OVCAR-3 ovarian
HS 578T breast = tested on: HS 578T breast
NCI/ADR-RES ovarian = tested on: NCI/ADR-RES ovarian

Compound | growth (SR leukemia) | growth (RPMI-8226 leukemia) | growth (OVCAR-8 ovarian) | growth (OVCAR-5 ovarian) | growth (OVCAR-4 ovarian) | growth (SK-OV-3 ovarian) | growth (IGROV1 ovarian) | growth (OVCAR-3 ovarian) | growth (HS 578T breast) | growth (NCI/ADR-RES ovarian)
c1c[nH]c(CNC2CCCCC2)c1 | 144% (inactive) | 103% (inactive) | 102% (inactive) | 101% (inactive) | 111% (inactive) | 102% (inactive) | 107% (inactive) | 98.1% (inactive) | 102% (inactive) | 99.1% (inactive)
CCN(CC)CCN1CC(O)=C(c2nc(-c3ccc(Cl)cc3)cs2)C1=N | -4.58% (active) | 13.6% (inactive) | 44.6% (inactive) | 66.4% (inactive) | 84.6% (inactive) | 101% (inactive) | 40.8% (inactive) | 80.5% (inactive) | 47.2% (inactive) | 69.4% (inactive)
Clc1cc(Cl)cc(Nc2ccc3cc(OCCCN4CCOCC4)ccc3n2)c1 | 1.31% (active) | -2.42% (active) | 44.4% (inactive) | 65.7% (inactive) | 46.8% (inactive) | 67.4% (inactive) | 58% (inactive) | 60% (inactive) | 25% (inactive) | 51% (inactive)
NC1=NCc2nc3ccccc3c(=O)n2C1 | 93.1% (inactive) | 79.1% (inactive) | 102% (inactive) | 85.8% (inactive) | 106% (inactive) | 117% (inactive) | 101% (inactive) | 101% (inactive) | 111% (inactive) | 96.8% (inactive)
O=[N+]([O-])c1ccc(Sc2cccc[n+]2[O-])c2nonc12 | 1.31% (active) | -12.2% (active) | 82.5% (inactive) | 120% (inactive) | 40.9% (inactive) | 108% (inactive) | 6.59% (active) | -8.18% (active) | 24.8% (inactive) | 84.8% (inactive)
NNC(=O)c1nc(N)n(-c2ccc(S(N)(=O)=O)cc2)n1 | 88.5% (inactive) | 91.4% (inactive) | 96.2% (inactive) | 101% (inactive) | 100% (inactive) | 94.7% (inactive) | 103% (inactive) | 89.2% (inactive) | 94.5% (inactive) | 100% (inactive)
C[C@@]1(CCC#N)[C@H]2CC[C@@H]3[C@H]4[C@H](C(=O)/C=C/c5cccnc5)CC[C@]4(C#N)CC[C@@]3(C)[C@]2(C)CC[C@H]1C(=O)/C=C/c1cccnc1 | 12.9% (inactive) | -2.94% (active) | 34.7% (inactive) | 136% (inactive) | 69.1% (inactive) | 89.7% (inactive) | 45.7% (inactive) | 39.9% (inactive) | 78.4% (inactive) | 65.1% (inactive)
O=C(NC(CSSCC(NC(=O)c1ccccc1)C(=O)O)C(=O)O)c1ccccc1 (stereo not given) | 15.3% (inactive) | 104% (inactive) | 104% (inactive) | 105% (inactive) | 128% (inactive) | 102% (inactive) | 96.7% (inactive) | 99.6% (inactive) | 96.3% (inactive) | 97.3% (inactive)
COC1=C(OC)C(=O)C(OC)=C(OC)C1=O | 94.4% (inactive) | 102% (inactive) | 93.4% (inactive) | 108% (inactive) | 42.1% (inactive) | 110% (inactive) | 101% (inactive) | 99.3% (inactive) | 97% (inactive) | 98% (inactive)
Cc1ccc(-c2cc3c(cc2O)C2CCCCC2(N2CCOCC2)O3)cc1 (stereo not given) | 86% (inactive) | 96% (inactive) | 102% (inactive) | 110% (inactive) | 91% (inactive) | 104% (inactive) | 104% (inactive) | 110% (inactive) | 108% (inactive) | 99.1% (inactive)
Cc1nn(-c2ccccc2)c2nc3c(c(-c4ccc(Cl)cc4)c12)CNC1(CCSCC1)N3 | 96.8% (inactive) | 109% (inactive) | 105% (inactive) | 98.2% (inactive) | 98.9% (inactive) | 98.9% (inactive) | 99.1% (inactive) | 104% (inactive) | 99.8% (inactive) | 97.3% (inactive)
O=C1CCc2c(sc3[nH]c(=S)n(-c4ccc(OC(F)(F)F)cc4)c(=O)c23)C1 | 35.8% (inactive) | -21.7% (active) | 53.6% (inactive) | 55.7% (inactive) | 17.1% (inactive) | 104% (inactive) | 55.6% (inactive) | 13.2% (inactive) | 37.1% (inactive) | 12.5% (inactive)
NC(=S)Nc1cccc(O)c1 | 82.4% (inactive) | 88.5% (inactive) | 94.2% (inactive) | 96.3% (inactive) | 107% (inactive) | 101% (inactive) | 98% (inactive) | 110% (inactive) | 102% (inactive) | 94.2% (inactive)
Cc1ccc2nc(NC(=O)CSc3nc(-c4ccccc4)c(C#N)c(=O)n3Cc3ccccc3)sc2c1 | 44.5% (inactive) | 67.8% (inactive) | 93% (inactive) | 108% (inactive) | 92.8% (inactive) | 82.1% (inactive) | 78% (inactive) | 58.5% (inactive) | 78.2% (inactive) | 92.2% (inactive)
C#CCOc1nc(C)cc(C)c1C#N | 91.8% (inactive) | 111% (inactive) | 102% (inactive) | 95.1% (inactive) | 100% (inactive) | 101% (inactive) | 102% (inactive) | 110% (inactive) | 101% (inactive) | 103% (inactive)
N#Cc1c(-c2ccccn2)[nH]c(=S)[nH]c1=O | 95.4% (inactive) | 112% (inactive) | 109% (inactive) | 94.6% (inactive) | 119% (inactive) | 104% (inactive) | 110% (inactive) | 105% (inactive) | 109% (inactive) | 109% (inactive)
O=C(Nc1ccc(Nc2ccncc2)cc1)c1ccc(C(=O)Nc2ccc(Nc3ccncc3)cc2)cc1 | 52.4% (inactive) | 3.64% (active) | 74.5% (inactive) | 51.1% (inactive) | 68.1% (inactive) | 68% (inactive) | 75.8% (inactive) | 111% (inactive) | 88.2% (inactive) | 109% (inactive)
N#C/C(=C/C=C/c1cccc(Cl)c1)S(=O)c1ccccc1 (stereo not given) | 1.43% (active) | -13.4% (active) | -2.48% (active) | -45.1% (active) | -52.9% (active) | 19.6% (inactive) | -25.7% (active) | -86.1% (active) | 11.6% (inactive) | 7.8% (active)
COc1cc(-c2nn(-c3ccccc3)cc2-c2ccnc(NCCNS(=O)(=O)c3ccc(Cl)cc3)n2)ccc1Cl | -19.4% (active) | 35% (inactive) | 36.1% (inactive) | 68.8% (inactive) | 38.3% (inactive) | 22.7% (inactive) | 38.2% (inactive) | 35.1% (inactive) | 58.4% (inactive) | 31.7% (inactive)
CNS(=O)(=O)c1n[nH]nc1-c1cc(C(C)(C)C)c(O)c(C(C)(C)C)c1 | 98.6% (inactive) | 96.2% (inactive) | 100% (inactive) | 111% (inactive) | 100% (inactive) | 92.9% (inactive) | 103% (inactive) | 112% (inactive) | 102% (inactive) | 105% (inactive)
COc1cc2ncn3c(=O)c4c5c(sc4nc3c2cc1OC)CCCC5 | 134% (inactive) | 105% (inactive) | 107% (inactive) | 98.8% (inactive) | 92.7% (inactive) | 97.5% (inactive) | 98.8% (inactive) | 100% (inactive) | 94.7% (inactive) | 96% (inactive)
CN1CCN(CC(=O)Nc2nc(-c3cccc(NS(=O)(=O)c4cccc5c(N(C)C)cccc45)c3)cs2)CC1 | 11.5% (inactive) | 24.2% (inactive) | 87.9% (inactive) | 86.6% (inactive) | 61.2% (inactive) | 93.1% (inactive) | 86.6% (inactive) | 74.4% (inactive) | 75% (inactive) | 87.3% (inactive)
COc1cccc(-c2nn(-c3ccccc3)cc2-c2ccnc(NCCCNC(=O)Nc3ccc(Cl)c(Cl)c3)c2)c1 | -32.8% (active) | -2.49% (active) | 1.46% (active) | 54.4% (inactive) | 30.9% (inactive) | 22.2% (inactive) | 36.6% (inactive) | 29.5% (inactive) | -26.1% (active) | -20.3% (active)
CC/C=C1/C(=O)C=C[C@@H]1C/C=C\CCCC(=O)O | 20% (inactive) | 19.9% (inactive) | 66.5% (inactive) | 123% (inactive) | 86.9% (inactive) | 111% (inactive) | 114% (inactive) | 82.2% (inactive) | 69.1% (inactive) | 91.5% (inactive)
COC(=O)[C@H](CSC)N(C)C(=O)[C@@H]1CSSC[C@@H](NC(=O)c2nc3ccccc3cc2O)C(=O)NCC(=O)N1C | 28.6% (inactive) | 85.2% (inactive) | 90.2% (inactive) | 128% (inactive) | 103% (inactive) | 91.6% (inactive) | 95.8% (inactive) | 58.2% (inactive) | 90.9% (inactive) | 104% (inactive)
CC(C)CCC[C@@H](C)[C@H]1CC[C@H]2[C@@H](Nc3ccc(O)cc3)CCC[C@]12C | 71.8% (inactive) | 96.6% (inactive) | 97.6% (inactive) | 114% (inactive) | -73.1% (active) | 75.3% (inactive) | 38.8% (inactive) | 84.8% (inactive) | 104% (inactive) | 71.4% (inactive)
CCSC1=NC2C(N(CC)C(=O)N2CC)N1/N=C/C=C/c1ccccc1[N+](=O)[O-] (stereo not given) | 15.1% (inactive) | 17.3% (inactive) | 8.6% (active) | 22.8% (inactive) | 42.6% (inactive) | 28% (inactive) | 15.3% (inactive) | -2.75% (active) | 6.38% (active) | 4.68% (active)
